According to PubChem BioAssay AID1852 (Sanford-Burnham Center for Chemical Genomics, 2009):
The campaign covered roughly 2,500 compounds. About 1,100 (44%) were called active.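 How the source made its calls: active means inhibition above 50% at 4 µM in the single-point screen; inactive means inhibition of 50% or less.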 So high a share suggests a set chosen from earlier hits. The list shows a part of the results.

Assay: TNF-a-driven NF-kB reporter inhibitors, primary screen, selectivity assay for NOD1/NOD2 signaling inhibitor project, cell-based, HEK293T NF-kB-Luc, luminescence (AID 1852)
Details: TNF-a induced, 14 h, at 4 µM, stronger effect = higher value

inhibition, active:
c1ccc2c(c1)ncn2-c1ccc(-c2ccnc(-c3ccncc3)n2)cc1 59.7%
Cc1ccccc1N=Nc1ccc(O)c2ncccc12 105%
Cn1c(/C=C/c2ccc(Cl)cc2Cl)c([N+](=O)[O-])c(=O)n(C)c1=O 71.4%
O=C(Nc1nc2ccc([N+](=O)[O-])cc2s1)c1ccc(S(=O)(=O)N2CCCc3ccccc32)cc1 68.8%
N#C/C(=C(/O)COc1ccc(Cl)cc1)c1nc2ccccc2s1 73.1%
Oc1c(I)cc(Cl)c2cccnc12 104%
COc1ccc(-[n+]2c(C)cc(/C=C3\Sc4ccccc4N3C)cc2C)cc1 67%
CCc1ccc(S(=O)(=O)/N=C2\C=C(Nc3cccc(C(=O)O)c3)C(=O)c3ccccc32)cc1 107%
COc1cc(NC(=O)c2ccccc2NS(=O)(=O)c2ccc(Cl)s2)cc(OC)c1 84.9%
O=C(Nc1ccc(C(F)(F)F)cc1)C1CCN(S(=O)(=O)c2ccc(N3CCCC3=O)cc2)CC1 63.7%
N#Cc1c(NC(=O)CSc2ncn[nH]2)sc2c1CCCC2 53.4%
O=C(COc1ccc(Br)cc1)Nc1ccc(Cc2ccncc2)cc1 64.1%
CCC(C)(C)c1ccc(Oc2ccc(N)cc2)cc1 75.5%
Clc1ccc(CSc2nnc(-c3ccncc3)o2)cc1 60.2%
O=C(OCn1ncc(Br)c(Br)c1=O)c1ccccc1Cl 79.3%
C=CC[n+]1c(-c2ccc(C)cc2)csc1Nc1ccc(NC(C)=O)cc1 99.4%
O=C(CCCc1nc(-c2ccc(Cl)cc2)no1)NC1CCCC1 55.5%
CC[C@H]1CN2CCc3cc(OC)c(OC)cc3[C@@H]2C[C@@H]1C[C@H]1NCCc2cc(OC)c(OC)cc21 102%
Nc1nn2c(-c3ccccc3)cc(=O)[nH]c2c1N=Nc1ccc(Br)cc1 78.7%
Cc1ccc(C(=O)N2CCN(c3ccc(NC(=O)c4ccc5c(c4)OCCO5)cc3)CC2)cc1 84.2%
Cc1cccc2cc(/C=N/NC(=O)c3ccccc3O)c(Cl)nc12 63.3%
CCOC(=O)C1CCN(C(=O)Cn2cnc3sc(C)c(S(=O)(=O)N4CCC(C)CC4)c3c2=O)CC1 55.3%
O=C(NCc1cccs1)c1nc2c(nnn2Cc2ccccc2Cl)c(=O)[nH]1 98.2%
CC(C)C1Nc2c(O)cc(Cl)c([N+](=O)[O-])c2C2C=CCC21 (configuration not stated) 74.1%
CCOC(=O)c1sc(NC(=O)CSc2nc3c(cc2C#N)CCCCCC3)c(C#N)c1C 52.1%
O=C(Nc1nnc(SCc2c(Cl)cccc2Cl)s1)c1cccc([N+](=O)[O-])c1 83.1%
Cc1nn(-c2ccccc2)c(Cl)c1C(=O)N1CCN(c2ncnc3c2cnn3-c2ccccc2)CC1 86.6%

inhibition, inactive:
Cc1cc(Cl)c(S(=O)(=O)N2CCSCC2)cc1OCC(=O)NC1CCCCC1 44.2%
c1ccc(CC2CCN(c3ncnc4sccc34)CC2)cc1 42.7%
COc1cc(/C=C2/CCc3ccccc3C2=O)cc(OC)c1OC -23.8%
NC(=O)c1c(NC(=O)c2ccc([N+](=O)[O-])o2)sc2c1CCCC2 -24.9%
COc1ccccc1CNC(=O)C1CCN(C(=O)[C@@H]2Cc3ccccc3CN2)CC1 14.5%
Cc1ccc(N=c2c([N+](=O)[O-])nn(-c3ccc4c(c3)OCCO4)n2O)cc1F 0.1%
O=C1Nc2cc(C(=O)N3CCN(c4ccccn4)CC3)ccc2S/C1=C\c1ccccc1 3%
O=C(c1[nH]ncc1-c1cccc(Br)c1)C1CO1 (configuration not stated) 33.6%
CCn1cc(CN2CCCC(C(=O)c3ccc(-c4ccccc4)cc3)C2)cn1 (configuration not stated) 5.2%
C=CCn1c(C)cc(C(=O)COc2ccc(C)nc2[N+](=O)[O-])c1C 30%
O=C1CN(C(=O)Cn2ncc(Cl)c(Cl)c2=O)c2ccccc2N1 40.3%
COc1cc(/C=C2\C(=N)N3N=C(S(C)(=O)=O)SC3=NC2=O)ccc1OCCOc1ccccc1C -26.4%
COc1ccc(/C=C/C(=O)c2c(C)cc(C)[nH]c2=O)c2ccccc12 20.8%
Cc1ccc(NC(=O)CC(=O)c2ccc([N+](=O)[O-])cc2)cc1S(=O)(=O)Nc1cccc(Cl)c1 15.2%
COc1ccc2cc3cc(C(=O)NCCc4ccc(OC)c(OC)c4)oc3nc2c1 -4.4%
COc1ccc(-c2cn[nH]c2-c2ccc(OCc3ccc(F)cc3)cc2O)cc1OC 4.6%
CCN1CCN(Cc2ccc(NC(=O)c3ccc(C)c(NC(=O)c4ccno4)c3)cc2C(F)(F)F)CC1 -16.6%
COC(=O)c1ccc(NC(=O)c2nc(S(=O)(=O)Cc3cccc(C)c3)ncc2Cl)cc1 47.3%
Cc1ccc(O)c(N=Cc2cc(Cc3ccccc3)cc([N+](=O)[O-])c2O)c1 -1.6%
COc1ccc(C(C(=O)NC2CCCCC2)N(C(=O)CCl)c2ccccc2Cl)cc1 (configuration not stated) 6.2%
CCc1ccc(S(=O)(=O)Nc2cc(SCC(=O)O)c(O)c3ccccc23)cc1 8%
CN(C(=O)C(C)(C)C)c1ccc(OCC(=O)N2CCc3ccccc3C2)cc1 41.9%
CC(=O)Nc1ccc(N/C=C/C(=O)c2ccc(C)cc2)cc1 -16.4%
Cc1ccc(NC(=O)CSc2nc(C)c(Cc3ccccc3)c(=O)[nH]2)cc1 20%
Cc1ccc(C)c(N2CCN(C(=S)Nc3ccc4nc(N5CCOCC5)cc(C)c4c3)CC2)c1 45.9%
O=C1C(Cl)=C(Nc2ccccc2)C(=O)c2ccccc21 -83.5%
COc1ccc(N(Cc2cc(=O)[nH]c3ccccc23)C(=O)CCl)cc1 21.4%
CNC(=S)N(CCc1c(C)[nH]c2ccc(Cl)cc12)Cc1cc(OC)c(OC)c(OC)c1 36.1%
Cc1ccnc(NC(=O)Nc2ccc3c(c2)N(C)C(=O)CS3)c1 -55.6%
CCOc1ccc(NC(=O)c2ccccc2NS(=O)(=O)c2ccc(F)cc2)c([N+](=O)[O-])c1 11.5%
Oc1ccc(N=Nc2ccc3c(c2)OCCO3)c2cccnc12 39.5%
Cc1ccc(NS(=O)(=O)c2ccc(-n3cccn3)cc2)c(C)c1 40.7%
O=C(Nc1ccc(N2CCCC2)c(Cl)c1)c1ccc([N+](=O)[O-])o1 -26.1%
O=C(N/N=C/c1ccccn1)c1ccc(Cl)cc1 -21.2%
O=C(Nc1ccc2nn(-c3ccccc3)nc2c1)c1ccc2c(c1)OCCO2 31.9%
